From PubChem BioAssay AID1159580 (chemical genetic matrix, 2015)
“And” between values parts separate entries of the source, which are not always exact repeats. Identical values can stand only once. Hit rate of the full screen: of about 5,500 compounds, about 2,000 (36%) were called active. Another 18% or so got no clear call; they are omitted. Cut-off read from the data, not from the text of the source: active = normalized growth mostly below about 0.91 (no sharp cut-off); inconclusive = no clear call, values can overlap the other calls; inactive = mostly above about 0.92. This is one part of the list.

Assay: chemical genetic growth profiling, strain panel (AID 1159580);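 note: tested at 20 µM; growth read once vehicle control cultures reached saturation at 30 °C; 1 = growth at the plate median or of vehicle wells; lower values mean less growth of the strain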
Details: growth OD

Measured: normalized growth

Nc1ccc(S(=O)(=O)Nc2ccnn2-c2ccccc2)cc1
inactive: S. cerevisiae deletion strains, locus YJR075W, strain HOC1, active compounds read low 1.02 and 1.03 | S. cerevisiae deletion strains, locus YKL009W, strain mrt4, active compounds read low 0.976 | S. cerevisiae deletion strains, locus YKL068W, active compounds read low 1 | S. cerevisiae deletion strains, locus YKL085W, strain MDH1 (second series), active compounds read low 0.999 | S. cerevisiae deletion strains, locus YKL085W, strain MDH1, active compounds read low 0.999 | S. cerevisiae deletion strains, locus YKL160W, strain elf1, active compounds read low 0.989 | S. cerevisiae deletion strains, locus YKL190W, strain CNB1, active compounds read low 1.01 | S. cerevisiae deletion strains, locus YKR001C, strain vps1, active compounds read low 0.992 | S. cerevisiae deletion strains, locus YKR026C, strain gcn3, active compounds read low 0.965 | S. cerevisiae deletion strains, locus YKR091W, strain srl3, active compounds read low 0.997 | S. cerevisiae deletion strains, locus YLL001W, strain dnm1, active compounds read low 0.979 | S. cerevisiae deletion strains, locus YLL026W, active compounds read low 0.997 | S. cerevisiae deletion strains, locus YLL041C, strain sdh2, active compounds read low 0.986 | S. cerevisiae deletion strains, locus YLR027C, strain aat2, active compounds read low 0.985 | S. cerevisiae deletion strains, locus YLR039C, strain RIC1, active compounds read low 0.982 | S. cerevisiae deletion strains, locus YLR058C, strain SHM2, active compounds read low 1.01 | S. cerevisiae deletion strains, locus YLR102C, strain apc9, active compounds read low 0.99 | S. cerevisiae deletion strains, locus YLR113W, strain HOG1, active compounds read low 0.998 | S. cerevisiae deletion strains, locus YLR221C, strain rsa3, active compounds read low 0.986 | S. cerevisiae deletion strains, locus YLR258W, strain gsy2, active compounds read low 0.998 | S. cerevisiae deletion strains, locus YLR262C, strain YPT6 (second series), active compounds read low 0.885 | S. cerevisiae deletion strains, locus YLR262C, strain YPT6, active compounds read low 0.993 | S. cerevisiae deletion strains, locus YLR268W, strain sec22, active compounds read low 0.998 | S. cerevisiae deletion strains, locus YLR320W, strain mms22, active compounds read low 1.03 | S. cerevisiae deletion strains, locus YLR330W, strain CHS5, active compounds read low 1 | S. cerevisiae deletion strains, locus YLR342W, strain FKS1 (second series), active compounds read low 0.983 | S. cerevisiae deletion strains, locus YLR342W, strain FKS1, active compounds read low 1.01 | S. cerevisiae deletion strains, locus YLR357W, strain rsc2, active compounds read low 1 | S. cerevisiae deletion strains, locus YLR370C, strain arc18, active compounds read low 1.01 | S. cerevisiae deletion strains, locus YLR371W, strain rom2, active compounds read low 0.99 | S. cerevisiae deletion strains, locus YLR384C, strain iki3, active compounds read low 0.977 | S. cerevisiae deletion strains, locus YLR418C, strain cdc73, active compounds read low 1.01 | S. cerevisiae deletion strains, locus YML016C, strain PPZ1, active compounds read low 1.01 | S. cerevisiae deletion strains, locus YML032C, strain rad52, active compounds read low 0.996 | S. cerevisiae deletion strains, locus YML120C, strain ndi1, active compounds read low 0.99 | S. cerevisiae deletion strains, locus YML124C, strain tub3, active compounds read low 1 | S. cerevisiae deletion strains, locus YMR058W, strain fet3, active compounds read low 0.986 | S. cerevisiae deletion strains, locus YMR078C, strain ctf18, active compounds read low 0.998 | S. cerevisiae deletion strains, locus YMR125W, strain sto1, active compounds read low 0.954 | S. cerevisiae deletion strains, locus YMR129W, active compounds read low 0.988 | S. cerevisiae deletion strains, locus YMR205C, strain PFK2, active compounds read low 1.05 | S. cerevisiae deletion strains, locus YMR223W, strain ubp8, active compounds read low 0.991 | S. cerevisiae deletion strains, locus YMR231W, strain pep5, active compounds read low 0.997 | S. cerevisiae deletion strains, locus YMR263W, strain SAP30, active compounds read low 1.03 | S. cerevisiae deletion strains, locus YMR307W, strain GAS1, active compounds read low 0.943 and 0.968 | S. cerevisiae deletion strains, locus YNL067W, strain RPL9B, active compounds read low 1.02 | S. cerevisiae deletion strains, locus YNL071W, strain lat1, active compounds read low 0.993 | S. cerevisiae deletion strains, locus YNL128W, strain TEP1, active compounds read low 0.995 | S. cerevisiae deletion strains, locus YNL175C, strain NOP13, active compounds read low 1.01 | S. cerevisiae deletion strains, locus YNL183C, strain NPR1, active compounds read low 0.899 | S. cerevisiae deletion strains, locus YNL197C, strain WHI3, active compounds read low 1.01 | S. cerevisiae deletion strains, locus YNL209W, strain ssb2, active compounds read low 0.994 | S. cerevisiae deletion strains, locus YNL224C, strain SQS1, active compounds read low 1 | S. cerevisiae deletion strains, locus YNL233W, strain BNI4, active compounds read low 1.02 | S. cerevisiae deletion strains, locus YNL248C, strain rpa49, active compounds read low 0.957 | S. cerevisiae deletion strains, locus YNL250W, strain rad50, active compounds read low 1 | S. cerevisiae deletion strains, locus YNL271C, strain bni1, active compounds read low 0.993 | S. cerevisiae deletion strains, locus YNL298W, strain CLA4, active compounds read low 1.01 | S. cerevisiae deletion strains, locus YNL307C, strain MCK1, active compounds read low 0.99 | S. cerevisiae deletion strains, locus YNL322C, strain KRE1 (second series), active compounds read low 1 | S. cerevisiae deletion strains, locus YNL322C, strain KRE1, active compounds read low 1.01 and 1.02 | S. cerevisiae deletion strains, locus YNR049C, strain mso1, active compounds read low 0.996 | S. cerevisiae deletion strains, locus YNR052C, strain pop2, active compounds read low 0.981 | S. cerevisiae deletion strains, locus YOL006C, strain TOP1, active compounds read low 1.07 | S. cerevisiae deletion strains, locus YOL012C, strain htz1 1.59 | S. cerevisiae deletion strains, locus YOL147C, strain pex11, active compounds read low 1.01 | S. cerevisiae deletion strains, locus YOR001W, strain rrp6, active compounds read low 0.969 | S. cerevisiae deletion strains, locus YOR061W, strain CKA2, active compounds read low 1.01 | S. cerevisiae deletion strains, locus YOR069W, strain VPS5, active compounds read low 1.01 | S. cerevisiae deletion strains, locus YOR070C, strain gyp1, active compounds read low 0.997 | S. cerevisiae deletion strains, locus YOR080W, strain dia2, active compounds read low 1 | S. cerevisiae deletion strains, locus YOR083W, strain WHI5 (second series), active compounds read low 1.03 | S. cerevisiae deletion strains, locus YOR083W, strain WHI5, active compounds read low 0.968 | S. cerevisiae deletion strains, locus YOR106W, strain vam3, active compounds read low 0.977 | S. cerevisiae deletion strains, locus YOR136W, strain idh2, active compounds read low 1 | S. cerevisiae deletion strains, locus YOR144C, strain elg1, active compounds read low 1 | S. cerevisiae deletion strains, locus YOR184W, strain ser1, active compounds read low 0.996 | S. cerevisiae deletion strains, locus YOR231W, strain MKK1, active compounds read low 0.974 | S. cerevisiae deletion strains, locus YOR265W, strain rbl2, active compounds read low 1 | S. cerevisiae deletion strains, locus YOR270C, strain vph1, active compounds read low 0.997 | S. cerevisiae deletion strains, locus YOR290C, strain snf2, active compounds read low 0.957 | S. cerevisiae deletion strains, locus YOR316C, strain cot1, active compounds read low 0.994 | S. cerevisiae deletion strains, locus YPL051W, strain arl3, active compounds read low 0.978 | S. cerevisiae deletion strains, locus YPL055C, strain LGE1, active compounds read low 1.05 and 1.01 | S. cerevisiae deletion strains, locus YPL078C, strain atp4, active compounds read low 0.963 | S. cerevisiae deletion strains, locus YPL106C, strain sse1, active compounds read low 0.993 | S. cerevisiae deletion strains, locus YPL240C, strain hsp82, active compounds read low 0.979 | S. cerevisiae deletion strains, locus YPL241C, strain CIN2, active compounds read low 1.01 | S. cerevisiae deletion strains, locus YPL256C, strain CLN2, active compounds read low 0.975 | S. cerevisiae deletion strains, locus YPR119W, strain clb2, active compounds read low 0.997 | S. cerevisiae deletion strains, locus YPR141C, strain kar3, active compounds read low 1 | S. cerevisiae deletion strains, locus YPR163C, strain tif3, active compounds read low 1 | S. cerevisiae deletion strains, locus YPR167C, strain met16, active compounds read low 0.991 | S. cerevisiae deletion strains, strain wtn01, active compounds read low 1 | S. cerevisiae strains, strain wild type, active compounds read low 1.01
